PubChem BioAssay AID504727 (Broad Institute, 2011)
Unmarked numbers belong to inactive results. Active and inactive are the calls of the source.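 How the source made its calls: active means fitted half-maximal concentration AC50 at or below ten times the highest valid tested dose, with signal falling as DNA is displaced (actives reach about 34 µM in these data); inconclusive means flat fit at moderate signal loss, or poor fit quality; inactive means the rest, including signal rising instead of falling.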

Assay: DNA intercalators displacing acridine orange, dose response, artefact control for KSHV LANA DNA-binding inhibitor project, biochemical, fluorescence polarization, cherry-picked samples, set 2 (AID 504727);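 on activity change, negative = DNA displacement: 0% = median of neutral control wells and -100% = mitoxantrone positive control wells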
Settings: AC50: Acridine orange-DNA displacement; series mostly up to 35 µM; activity change, negative = DNA displacement: at the top concentration

Going from COc1ccc(NC(=O)Cc2nnc(SCC(=O)Nc3nccs3)n2C)cc1 to COc1ccc(CC(=O)O/N=C(\N)c2ccc(OC)cc2)cc1, the “activity change, negative = DNA displacement” value (“activity change” for short) falls from 4.06% to 2.52%.

Compared with O=C(/C=C/c1ccco1)Nc1ccccc1C(=O)Nc1cccc(C(=O)O)c1, Cc1ccccc1NC(=O)CN1C(=O)N/C(=C\c2cccn2-c2cccc(C(=O)O)c2)C1=O is lower in “activity change” value: 5.18% for the first, 3.04% for the second.

Going from CSc1ccc(/C=N/Nc2cccc(C(=O)O)c2)cc1 to COc1ccc(C(=O)N/N=C/c2ccc(OC)c(COc3ccccc3)c2)cc1, the “activity change” value rises from 4.22% to 14.2%.

Going from O=c1[nH]nc(CSCc2ccccc2Cl)[nH]1 to S=c1[nH]nc([C@@H]2C[C@H]2c2ccccc2)n1-c1ccccc1Cl, the “activity change” value falls from 4.01% to 2.19%.

First: Cc1ccc(C(=O)CCC(=O)Nc2ncccc2C)cc1
Second: CCN(CC(=O)NCc1cccs1)C(=O)c1ccc(S(=O)(=O)Nc2ccccc2C)cc1
The “activity change” value of the first is higher: 10.4% for the first, 0.528% for the second.

First: CC1=C(O)C(=O)C(C2=C(O)C(=O)C(C)=C(O)C2=O)=C(O)C1=O
Second: O=C(O)c1cc(N2C(=O)C=CC2=O)cc(N2C(=O)C=CC2=O)c1
The “activity change” value of the first is higher: 1.4% for the first, -1.71% for the second.

Compared with C=C(C)C(=O)Nc1cccc(C2=NOC3(C2)C[C@@H](C(N)=O)N(C(=O)C2(C)CC2)C3)c1 (some centres undefined), CC[C@H](C)[C@H](NC(N)=O)C(=O)Nc1ccc(NC(C)=O)cc1 is higher in “activity change” value: 4.47% for the first, 6% for the second.

Compared with O=c1cc(-c2ccc(O)c(O)c2)oc2cc(O[C@@H]3O[C@H](CO)[C@@H](O)[C@H](O)[C@H]3O)cc(O)c12, O=C(O)Cc1c[nH]c2cccc(O)c12 is higher in “activity change” value: -6.28% for the first, 1.91% for the second.

Going from O=C(NCc1cccnc1)C(=O)C1C(=O)Nc2ccccc21 (centres undefined) to COc1cccc(NC(=O)N(CCN(C)C)C(C)c2cccnc2)c1 (centres undefined), the “activity change” value rises from 2.18% to 5.51%.

First: COCCN(C(=O)CN1CCCc2ccccc21)c1c(N)n(Cc2ccccc2)c(=O)[nH]c1=O
Second: C=CCN1C(=O)/C(=c2\sc3nc(=O)c(Cc4ccccc4Cl)nn3c2=O)c2ccccc21
The “activity change” value of the first is higher: 8.12% for the first, 7.68% for the second.

Going from CC(=O)NC(C(=O)c1ccccc1)C(=O)c1ccccc1 to COc1ccc(N=C2SC(CC(=O)Nc3ccccc3)C(=O)N2Cc2ccco2)cc1 (centres undefined), the “activity change” value falls from 5.17% to 1.29%.

Going from S=c1c2c(nc3nc[nH]n13)CCC2 to CN(Cc1cnc2nc(N)nc(N)c2n1)c1ccc(C(=O)NC(CCC(=O)O)C(=O)O)cc1 (centres undefined), the “activity change” value falls from 2.23% to 2.09%.

First: CCC(C)[C@H](NC(=O)[C@@H]1Cc2ccccc2CN1)C(=O)Nc1ccc2c(c1)OCO2 (some centres undefined)
Second: CCOC(=O)C1=C(O)/C(=C/c2cc(C)n(-c3ccccc3)c2C)N=C1C
The “activity change” value of the first is lower: 1.3% for the first, 4.12% for the second.

First: CCOC(=O)C1(Cc2cccc(F)c2)CCN(Cc2c(C)nn(CC)c2C)CC1
Second: C=CCNC(=O)c1cn(CC)c2cc(N3CCN(C(=O)c4ccco4)CC3)c(F)cc2c1=O
The “activity change” value of the first is higher: -0.455% for the first, -5.64% for the second.

Going from Cc1cc2c(N)cccc2nn1 to COc1ccc(OC)c(NC(=O)c2nnn(Cc3ccc(Br)cc3F)c2N)c1, the “activity change” value rises from -2.03% to 7.55%.

First: NNC(=S)Nc1ccc(S(=O)(=O)N2CCOCC2)cc1
Second: CCOC(=O)c1sc(NC(=O)CSC(=S)N2CCN(C)CC2)nc1C
The “activity change” value of the first is higher: 7.25% for the first, 2.26% for the second.

In the case of O=C1CC(=O)N(Cc2ccco2)C(=O)N1, the “activity change” value is reported as 8.41%.

For CC(C)(C)n1nnnc1C(c1cccnc1)N(Cc1ccccc1)Cc1ccco1 (centres undefined), the AC50 was 0.202 µM (active).
With CCn1nc(-c2ccccc2)c2nc3ccccc3nc21 the AC50 was 24.2 µM (active).
With Cc1cc2nc3c(=O)[nH]c(=O)[nH]c3nc2c([N+](=O)[O-])c1N the AC50 was 2.41 µM (active).
With Nc1c(C(=O)Nc2ccccc2F)sc2nc(Cc3ccccc3)cc(C(F)(F)F)c12 the AC50 was 20.2 µM (active).
With CNc1c2cccc(C)c2nc2c(C(=O)NCCN(C)C)cccc12 the AC50 was 6.16 µM (active).
For CCCN(CCC)S(=O)(=O)c1ccc(C(=O)OCCN2C(=O)c3cccc4c(N5CCOCC5)ccc(c34)C2=O)cc1, the AC50 was 6.89 µM (active).
